Inconclusive results are not listed. Unmarked numbers belong to inactive results. Calls follow the shape of the dose curve; as a rule, active = well fitted curve in the direction sought with a large enough effect in the signal ratio, with a control signal flat; inconclusive = small, poorly fitted or top-dose-only effect, or effect the other way, or a change in a side signal; inactive = no such curve, though single readings can be large or run the other way; the % refers to the signal ratio.
target: Androgen receptor (Homo sapiens) (UniProt P10275); test: qHTS assay for small molecule agonists of androgen receptor signaling (AID 588515); conditions: AR-UAS-bla HEK293, beta-lactamase ratio, agonist 16 h; hits give high values
Sequence (P10275 whole entry, looked up): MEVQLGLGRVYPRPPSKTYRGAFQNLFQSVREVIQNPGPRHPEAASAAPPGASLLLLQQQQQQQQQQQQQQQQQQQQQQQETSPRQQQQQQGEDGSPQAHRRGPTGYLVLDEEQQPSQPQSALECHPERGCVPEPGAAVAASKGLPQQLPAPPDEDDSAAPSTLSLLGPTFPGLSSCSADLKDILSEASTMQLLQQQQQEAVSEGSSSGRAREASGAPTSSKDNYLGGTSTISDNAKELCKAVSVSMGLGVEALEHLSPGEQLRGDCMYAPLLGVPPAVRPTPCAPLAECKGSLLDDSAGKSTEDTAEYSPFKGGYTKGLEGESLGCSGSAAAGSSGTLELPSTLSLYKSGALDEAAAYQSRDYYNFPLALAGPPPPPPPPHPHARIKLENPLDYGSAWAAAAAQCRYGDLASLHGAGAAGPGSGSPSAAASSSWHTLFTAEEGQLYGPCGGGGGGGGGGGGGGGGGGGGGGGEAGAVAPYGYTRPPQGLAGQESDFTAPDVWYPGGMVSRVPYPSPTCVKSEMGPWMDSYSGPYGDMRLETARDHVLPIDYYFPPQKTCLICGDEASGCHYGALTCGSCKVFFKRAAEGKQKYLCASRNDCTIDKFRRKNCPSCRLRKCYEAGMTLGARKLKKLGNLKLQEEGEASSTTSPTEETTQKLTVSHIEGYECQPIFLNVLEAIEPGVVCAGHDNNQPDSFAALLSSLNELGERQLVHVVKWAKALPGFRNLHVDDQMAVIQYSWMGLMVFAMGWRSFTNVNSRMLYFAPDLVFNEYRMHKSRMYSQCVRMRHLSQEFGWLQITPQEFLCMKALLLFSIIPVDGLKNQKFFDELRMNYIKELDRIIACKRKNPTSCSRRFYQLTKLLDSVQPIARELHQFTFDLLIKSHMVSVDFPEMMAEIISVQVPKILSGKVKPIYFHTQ
Summary of the method: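 Stimulation of an AR-responsive β-lactamase reporter in GripTite HEK293 cells was measured after 16 h compound exposure at 37 °C, via CCF4 fluorescence after 2 h RT. EC50 from Hill fits, normalized to R1881 at 30 nM.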
% is scaled to controls: 0 for no effect and ±100 for the full control effect.

Compound	activation
CCC(C)(C)C(=O)O	-5.44%
FC(F)(F)c1cccc(Cl)c1	4.73%
Cc1ccc2cccnc2c1	14.8%
CC(=C/C=C/C(C)=C/C=C/C=C(C)/C=C/C=C(C)/C=C/C(=O)O)/C=C/C(=O)O	17%
Cc1cccc(C(=O)O)c1	-5.05%
